Measurements taken from PubChem BioAssay (NCI).
The panel holds about 83,000 compounds, 20% with a hit somewhere; the sample as a whole holds those more often.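 Growth was measured after 48 h exposure to one concentration of compound in 96-well plates. Values under 10 count as active.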 Unmarked numbers belong to inactive results. Active and inactive are the calls of the source.

Test system: OVCAR-5 ovarian
Experiment: NCI-60 one-dose screen, 48 h (100 = growth as untreated, 0 = no growth, -100 = all killed)
Conditions: 10 µM unless noted
Procedure: Growth inhibition of the OVCAR-5 human tumor cell line is measured as a screen for anti-cancer activity. Cells are grown in 96 well plates and exposed to the test compound for 48 hours. Compounds are tested at a single concentration, which is 10^-5 M for most compounds. The reported endpoint is percent growth (GI% or GIPRCNT), where numbers from 0 - 100% represent growth inhibition, and numbers from -100% - 0 represent cell death. For example, a value of 40 represents 60% growth inhibition. A value of 0 means no net growth occurred over the course of the experiment. A value of -40 indicates 40% of cells at the beginning of the experiment died by the end of the experiment. A value of -100 means all cells are dead at the end of the experiment.
NCI-60 Human Tumor Cell Lines Screen was performed using the standard one-dose NCI protocol, which is described in more detail at https://dtp.cancer.gov/discovery_development/nci-60/default.htm.
Compounds with GIPRCNT values below 10 were considered active. Activity score was based on GIPRCNT using the following formula: […]
Score is 0 for GIPRCNT values of 100 or above, 50 for GIPRCNT values of 0, and 100 for GIPRCNT values of -100.

Structure (SMILES) | growth
Clc1ccc2c(NCCCN3CCN(c4nc(-n5ccnc5)nc5ccccc45)CC3)ccnc2c1 | 120%
O=C(NCc1cccnc1)c1cc(-c2csc3c(=O)cc(N4CCOCC4)oc23)cc2c1OCCO2 | 31.3%
Cn1ncc2c(Nc3ccc(Br)cc3)nc(Nc3ccc(Br)cc3)nc21 | 56.9%
CC(C)n1nc(C#Cc2cccc(O)c2)c2c(N)ncnc21 | -43% (active)
CCOC(=O)C1C(=O)C=C(c2cnccn2)CC1c1ccc(OC)c(OC)c1 (stereo not given) | 103%
O=C(/C=C/C12c3ccccc3C(c3ccccc31)C1C(=O)NC(=O)C12)c1ccccc1 (stereo not given) | 26.4%
CCCCCCCCn1cc(C2=C(c3coc4ccc(OC)cc34)C(=O)NC2=O)c2ccccc21 | 90.8%
COc1ccc(-c2nc3sc4c(c3c(=O)[nH]2)CCCC4)c2ccccc12 | -17.7% (active)
CCNCCNc1cc(-c2ccc(C(=O)OC)cc2)c(C#N)c2nc3ccccc3n12 | 102%
CC[C@@H](C[C@H](CCO)c1ccccc1)c1cc2ccccc2o1 | 96.7%
COc1cc2nc(Nc3ccc(F)cc3)nc(N)c2cc1OC | 99.1%
CCn1c(Sc2nnc(Nc3ccccc3)s2)nc2c1c(=O)n(C)c(=O)n2C | 77.4%
COC(=O)Nc1nc2ccc(C(=O)C3CC3)cc2[nH]1 | 48.9%
Cc1nc(Nc2ccc(N)cc2)c2ccccc2n1 | 100%
COc1ccc(-c2cc(-c3ccc(Nc4nc(Nc5ccccc5)nc(Nc5ccc(Cl)cc5)n4)cc3)nc(N)n2)cc1 | 66.5%
O=S(=O)(NCCNc1cc(-c2c(-c3cccc(O)c3)nc3sccn23)ccn1)c1ccc(Br)cc1 | 109%
O=C(CC12CC3CC(CC(C3)C1)C2)NCCOCCOCCNC(=O)c1cc2c(o1)C(=O)c1ccccc1C2=O | -96.9% (active)
CC1(C)CC(=O)c2c(ccc(C(=O)C[C@H](N)CO)c2N)O1 | 64.2%
O=C(Nc1ccccc1Cl)OCCN1CCOCC1 | 110%
O=c1cc(-c2ccc(OCc3ccccc3)cc2)oc2c(I)c(OCc3ccccc3)cc(OCc3ccccc3)c12 | 103%

Structure (SMILES) | growth
CN(C)c1ccc(/C=C2\C=C(c3ccccc3)N(CCc3ccccc3)C2=O)cc1 | 98.7%
Cc1ccc(S(=O)(=O)NN/C(N)=N\S(=O)(=O)c2cc(C)c(Cl)cc2SCc2ccccc2)cc1 | 89.2%
O=c1[nH]nc(-c2ccc(Cl)cc2)cc1Cc1ccccc1 | 94.1%
NC(=O)c1c(NC(=O)c2ccccn2)sc2c1CCC(=O)C2 | 21.5%
COc1cc(NC(=O)c2cccc(-c3cc(=O)c4c(O)c(OC)c(OC)cc4o3)c2)cc(OC)c1OC | 77.4%
CCCN1CCN(c2ccc3nc(-c4ccc5nc(-c6cc(OC)c(OC)c(OC)c6)[nH]c5c4)[nH]c3c2)CC1 | 116%
C=C1C(=O)O[C@H]2[C@H]1CC/C(COC(=O)/C=C\C(=O)NCc1ccc(Cn3c(=O)sn(CCCC)c3=O)cc1)=C\CC[C@@]1(C)O[C@@H]21 | -78.9% (active)
CCn1c(Sc2nnc(NC(=O)CCN3CCCC3)s2)nc2c1c(=O)n(C)c(=O)n2C | 98.3%
CCN(CC)CCOc1ccc(/C(=C(\C)c2ccc(OC)c(F)c2)c2ccc(Cl)cc2)cc1 | 72.9%
N=C(N)c1ccc(-c2ccc(-c3ccc(Cl)cc3Cl)o2)nc1 | 77.2%
CS(=O)(=O)c1ccc(-c2[nH]c3ccc(F)cc3c2/C=N/NC(N)=S)cc1 | 28.2%
Nc1nc(Nc2ccc(Cl)cc2)nn1S(=O)(=O)c1ccc(-c2ccc(F)cc2)cc1 | 85.7%
CC(C)c1ccc(NC(=O)Cc2ccc(Nc3ncnc4cc(-c5cnn(CCN(C)C)c5)ccc34)cc2)cc1 | -98.9% [30 µM] (active)
CCCCOc1ccc(NC(=O)n2nc(N=NN(C)C)c3ccc(Cl)cc32)cc1 | 103%
C=C1C(=O)O[C@H]2[C@H]1CC/C(COC(=O)NCc1ccc(Cn3c(=O)sn(CCCCl)c3=O)cc1)=C\CC[C@@]1(C)O[C@@H]21 | 69.8%
Cc1csc(NC(=O)c2sc3nc(-c4cccs4)ccc3c2N)n1 | 116%
Clc1ccc(-c2nnc(Cn3ccnc3)o2)cc1 | 96.2%
COc1ccc(-c2c(N)n[nH]c2-c2ccccc2O)cc1OC | 92.2%
CN1CCN(C2=C(Cl)C(=O)c3ccccc3C2=O)CC1 | 119%
CCn1c(Sc2nnc(NC(=O)CSC(=S)N3CCCCC3)s2)nc2c1c(=O)n(C)c(=O)n2C | 93.6%
